# An excerpt weighted towards active compounds, which were near 3.5% of everything screened.
# FBW7 act – FBW7 E3 ligase activators, primary screen, biochemical, AlphaScreen, human | F-box/WD repeat-containing protein 7 (Homo sapiens), Q969H0 | AlphaScreen FBW7–phospho-cyclin E peptide binding, activator screen | normalized activity (activation), % at 26.1 µM | actives 0.13% (n = 650,000) | AID 1259310, 2017; in the data active = normalized activity above about 1.9%;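 also: purified mutant Fbw7 with reduced substrate affinity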
# Target sequence (Q969H0 whole entry, looked up): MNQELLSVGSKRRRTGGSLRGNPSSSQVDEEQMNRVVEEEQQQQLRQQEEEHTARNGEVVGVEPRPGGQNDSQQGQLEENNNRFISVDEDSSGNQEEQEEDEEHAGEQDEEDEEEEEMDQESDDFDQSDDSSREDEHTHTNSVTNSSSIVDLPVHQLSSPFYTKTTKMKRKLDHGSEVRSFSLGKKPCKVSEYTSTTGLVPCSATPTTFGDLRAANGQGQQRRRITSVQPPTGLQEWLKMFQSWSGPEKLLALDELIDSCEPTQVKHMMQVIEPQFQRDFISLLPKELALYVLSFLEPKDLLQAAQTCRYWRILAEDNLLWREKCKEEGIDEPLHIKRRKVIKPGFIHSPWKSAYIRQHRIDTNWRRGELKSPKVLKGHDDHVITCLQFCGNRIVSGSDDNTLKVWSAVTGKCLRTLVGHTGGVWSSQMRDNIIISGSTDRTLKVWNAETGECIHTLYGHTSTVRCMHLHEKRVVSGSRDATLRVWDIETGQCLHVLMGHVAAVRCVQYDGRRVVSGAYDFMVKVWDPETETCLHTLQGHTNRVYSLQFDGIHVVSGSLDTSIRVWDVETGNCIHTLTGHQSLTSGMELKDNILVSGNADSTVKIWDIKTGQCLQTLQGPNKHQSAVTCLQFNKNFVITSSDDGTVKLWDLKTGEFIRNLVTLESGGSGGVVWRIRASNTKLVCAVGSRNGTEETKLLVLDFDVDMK
# MITF primary – MITF inhibitors, primary screen, biochemical, AlphaScreen, human; inhibition, % at 2.6 µM; AlphaScreen MITF homodimerization, bead proximity signal; actives 0.91% (n = 650,000); AID 1259374, 2018; Microphthalmia-associated transcription factor (Homo sapiens), O75030; in the data active = inhibition above about 50%;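 also: 0% = vehicle wells with protein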
# GPR151 activ – activators of human GPR151, primary screen, cell-based, PathHunter beta-arrestin, luminescence | G-protein coupled receptor 151 (Homo sapiens), Q8TDV0 | PathHunter beta-arrestin GPR151 cells | activation, % at 11.2 µM | actives 1% (n = 650,000) | AID 1508602, 2020; in the data active = activation above about 4.9%;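 also: 0% = median of compound wells and 100% = cells with positive control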
# TEAD-YAP block – TEAD-YAP interaction inhibition, primary screen, TEAD-YAP interaction inhibitor project, luminescence, HEK-TIYL cells | AID 1259422, 2018 | TEAD-Gal4/YAP UAS-luciferase luminescence | inhibition, % at 9.12 µM | actives 1.4% (n = 640,000); in the data active = inhibition above about 32%;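 also: 0% = median of test compound wells and 100% = reference inhibitor wells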
# The depositor's hits bear a star; ! = repeats disagree.
SMILES,FBW7 act,MITF primary,GPR151 activ,TEAD-YAP block
CCCCSc1nnc2c(n1)OC(c1cc(Cl)cc(OC)c1OC(C)=O)N(C(C)=O)c1ccccc1-2 (stereo not given),0,5,3,-2
CS(=O)(=O)C1=NN2C(=N)/C(=C\c3ccc(SCc4ccco4)o3)C(=O)N=C2S1,-1,79*,1,4
O=C(Nc1ccc2c(c1)CN(C(=O)C1CCOC1)CC2)c1ccccc1Cl (stereo not given),0,8,0,51*
CCc1ccc(C2=NC(C)(CC)NC(c3cc(Cl)ccc3O)C2)cc1 (stereo not given),0,1,1,2
Cc1ccc(C)c(CN2CCN3C(=O)[C@H](Cc4ccc(O)cc4)NC(=O)[C@H]3C2)c1,0,6,-1,4
O=C(Oc1ccccc1)c1ccc(NC(=O)c2cc(S(=O)(=O)N3CCOCC3)ccc2Cl)cc1,0,-3,2,-2
O=C(Nc1ccc2c(c1)OC(F)(F)O2)c1cc([N+](=O)[O-])ccc1Cl,0,5,0,68*
Cc1cc(C(=O)CSc2nnc3ccccn23)c(C)n1Cc1ccco1,0,1,-3,61*
COC(=O)c1ccc(N2CCCC2)c(NS(=O)(=O)c2ccc(C)cc2)c1,1,6,-1,41*
CC1=C/C(=N\Nc2nc3ccccc3[nH]2)CC1,0,2,-9,32*
CC1C(O)=C(c2nc3ccccc3[nH]2)c2nc(=O)c3ccccc3n21 (stereo not given),-1,17,-1,54*
COc1ccc(S(=O)(=O)Oc2ccccc2NC(C)=O)c2ccccc12,0,2,0,55*
COc1ccccc1NC1=C(N2CCCCC2)C(=O)c2ccccc2C1=O,0,-2,2,62*
COc1ccc(CCNC2CC(=O)N(c3ccc(F)cc3)C2=O)cc1 (stereo not given),0,5,0,-8
O=C(CSc1ccc2nnc(-c3ccncc3)n2n1)NCCc1ccccc1,2.0*,5,0,-2
C=CC(=O)Nc1ccc(Br)c(C)c1,0,4,-1,62*
CC(=O)N(C1=C(N(C)C)C(=O)c2ccccc2C1=O)c1ccc(Cl)cc1,0,6,-3,73*
O=C(c1ccc2c(c1)CCO2)N1CCC2(CC1)OCc1cc(Cl)ccc1O2,0,15,1,37*
COc1ccc(-c2noc(-c3cc(OC)c(OC)cc3OC)n2)cc1,0,15,0,-6
CC(C)NC(=O)CN1C(=O)C(C)Oc2ccccc21 (stereo not given),0,4,2,8
CNC(=O)c1ccccc1Nc1cc(NC(=O)C(C)(C)c2ccccc2)ncc1C(F)(F)F,0,8,0,4
COc1ccc(CN2CCN(S(=O)(=O)c3ccccc3[N+](=O)[O-])CC2)cc1,0,38,0,4
COc1ccc(-c2noc(CN(C(=O)c3cccc(F)c3)C(C)C)n2)cc1,0,-8,3,-6
COc1ccc(/C=C(\C#N)c2ccccn2)c(OC)c1OC,0,1,1,-44
Cc1c(NC(=O)c2ccc(F)cc2)ccc([N+](=O)[O-])c1C,0,-10,-1,-16
SMILES,FBW7 act,MITF primary,GPR151 activ,TEAD-YAP block
CCCCn1c(CNC(=O)c2ccc(OC)c(OC)c2)nnc1SCC(=O)Nc1sc2c(c1C(=O)OCC)CCCC2,0,-14,-1,0
COc1ccccc1N=C1NN=C(c2ccccc2OC)CS1,0,0,-1,-13
CC(Sc1nnc(C(F)(F)F)n1N)C(=O)NC(c1ccccc1)c1ccccc1 (stereo not given),0,-3,-2,33*
CC1=C(C(=O)OC2CCCCCC2)C(c2ccccc2[N+](=O)[O-])CC(=O)N1 (stereo not given),0,9,0,-2
O=C(C(=O)N1CCN(C(=O)c2ccco2)CC1)c1c(-c2ccccc2)cc2ccccn12,0,3,0,42*
CCCCNCCOCCOc1cccc(C(C)C)c1,1,-2,0,-5
COc1ccc(-c2nc(C(N)=O)c3[nH]c(=O)n(-c4ccccc4OC)c3n2)cc1,0,5,1,48*
O=C(NN1CCCCC1)C(O)(c1ccsc1)c1ccsc1,0,3,0,0
CC(=O)Nc1ccc(C(=O)NCC(=O)OCc2ccc(C(=O)c3ccccc3)cc2)cc1,0,3,1,44*
COc1ccccc1CN1CCC(C)CC1,0,-4,0,-7
Nc1ccc(Oc2cccc(-c3ccc(N)cc3)c2)cc1,0,6,0,46*
COc1ccc(Cl)cc1C(=O)N1CCN(c2ccccc2F)CC1,0,0,4,34*
Cc1ccc(CN2CCc3nncn3CC2)cc1C,0,15,2,2
C/C(=N\Nc1nc2ccccc2[nH]1)c1ccccc1Cl,0,12,0,14
CCOCCCNc1nc2ccccc2n2nnnc12,0,7,-1,-15
CCOc1ccc(NC(=O)c2cccc(O)c2)cc1,0,7,-6,80*
O=C(Oc1ccc2ccccc2c1)c1ccc(Br)o1,0,4,1,8
CCOC(=O)CN(Cc1ccccc1)S(=O)(=O)c1ccc(F)cc1,0,-2,0,2
Cc1cnc(CNC(=O)c2ccc3cncc(-c4ccccc4)c3n2)cn1,0,-4,0,63*
COc1cccc(NC(=O)c2cc3ccccn3n2)c1,0,-4,-5,-4
Cc1cc(NCCN2CCOCC2)n2nc(C)c(-c3cccs3)c2n1,0,6,0,7
OCC1CCCCN1c1nc(-c2cccs2)nc2ccccc12 (stereo not given),0,0,1,74*
O=C(CN1C(=O)c2ccccc2C1=O)N1CCOCCN(C(=O)CN2C(=O)c3ccccc3C2=O)CCOCC1,0,8,1,-6
C/C(=N\NC(=O)C1COc2ccccc2O1)c1ccc(Br)cc1 (stereo not given),1,-1,-1,38*
CCNc1nc(NC(C)(C)C)nc(SC(C(C)=O)C(C)=O)n1,0,3,2,42*
Clc1nc2ncccc2nc1-c1ccccc1,0,-7,1,41*
CCOC(=O)C1CCN(C2=NC(=O)/C(=C\c3cccc(O)c3)S2)CC1,0,8,2,4
COc1cccc(NC(=O)c2ccc(NCc3ccccc3Cl)c([N+](=O)[O-])c2)c1,0,13,0,52*

# Screens deposited in PubChem by The Scripps Research Institute Molecular Screening Center.
